The structures appear in SMILES notation. Among all 320,000 compounds or so, about 2,100 (0.66%) were called active. About 53% were inconclusive and are not listed. Calls come from the whole dose curve; as a rule, active = well fitted inhibition curve with a large enough effect in the signal ratio, with a control signal flat (not every such curve was filed as active); inconclusive = small, poorly fitted or top-dose-only effect, or effect the other way, or a change in a side signal; inactive = flat fitted curve, though single readings scatter; the % refers to the signal ratio. The entries come from a sample that favours actives as a whole.
Potency is the fitted concentration of half-maximal effect.

The experiment can be described thus: qHTS Assay for Lipid Storage Modulators in Drosophila S3 Cells.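 For cell number change: cells counted by Cell Tracker Red CMTPX staining in the red channel.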 For lipid storage change, negative = inhibition: % is set by controls: 0 for no effect and ±100 for the full control effect. The conditions noted are these: BODIPY lipid droplet fluorescence, 18-24 h, cells fed with added oleic acid; cell number change: measured here: cell count max response; series mostly up to 46.1 µM; lipid storage change, negative = inhibition: at the top concentration. The procedure, abridged:
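Drosophila S3 cells loaded with oleic acid (400 uM, as added) and compounds at several concentrations; lipid droplets imaged by 488-nm laser-scanning cytometry, 500–530 nm intensity and object ratio to cell channel. Percent activity normalized to 20 uM Triacsin C.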
With `N/C(Cc1ccc([N+](=O)[O-])cc1)=N\OC(=O)c1ccc(Br)o1`, the “lipid storage change, negative = inhibition” value is 6.27% (inactive) and the cell number change is 10.2%.
On to `COc1ccc(C(=O)Nc2ccccc2N2CCN(C(=O)c3ccccc3)CC2)cc1Br`, for which the Potency was 14.6 µM (active) and the cell number change is -6.04%.
As to `Cc1csc(NC(=O)CSc2nc(C(C)C)nc3ccccc23)n1`, the Potency was 7.31 µM (active) and the cell number change was 6.52%.
On to `Cc1ccc(C)c(S(=O)(=O)N2CCN(C(=O)c3ccc(C)s3)CC2)c1`, for which the “lipid storage change, negative = inhibition” value was -9.47% (inactive) and the cell number change is 6.27%.
For the molecule `CN1CCN(NC(=O)Nc2cc(Cl)cc(Cl)c2)CC1`, the Potency is 4.61 µM (active).
With `Cc1ccc(C(=O)Nc2ccc(N3CCN(C)CC3)cc2)cc1C`, the “lipid storage change, negative = inhibition” value is -16.1% (inactive) and the cell number change was found to be 4.5%.
As to `COc1ccc(/C=C2\N=C3CCCCCN3C2=O)cc1OC`, the outcome was inactive and the cell number change is -0.0934%.
Turning to `CC(=O)c1ccc(NC(=O)CCNC(=O)c2ccccc2Cl)cc1`, the outcome was inactive.
With `Cc1ccc(S(=O)(=O)NCCC(=O)NCCCSc2ccccc2)cc1`, the Potency is 16.4 µM (active) and the cell number change was determined as -14.6%.
On to `COc1ccc(/C=C/C(=O)N2CCN(c3ccccc3)CC2)cc1S(=O)(=O)N1CCOCC1`, for which the call was inactive.
Consider `COc1cccc(-c2ccc(C#N)c(SCC(=O)NCc3ccco3)n2)c1`, for which the “lipid storage change, negative = inhibition” value was -1.45% (inactive) and the cell number change is 0.401%.
With `COc1ccc(Cl)cc1NC(=O)CCn1c(=O)oc2ccccc21`, the “lipid storage change, negative = inhibition” value was -13.1% (inactive).
On the same count and under the same terms, the same measure for `CCCCn1c(=O)nc2n(-c3ccc(Cl)cc3)c3ccccc3cc-2c1=O`: 16.3% (inactive).
Regarding `COc1ccc(C(=O)NCC(=O)O)cc1`, the Potency is 16.4 µM (active) and the cell number change was found to be -3.91%.
For `CCOC(=O)c1nn(-c2ccc(Cl)cc2Cl)c(=N)c(C#N)c1C`, the Potency is 18.4 µM (active) and the cell number change was 4.21%.
For `CCOC(=O)C(=NC(C)CC)NNc1cccc(C(F)(F)F)c1` (stereo not drawn), the “lipid storage change, negative = inhibition” value was -2.64% (inactive) and the cell number change is 0.302%.
Consider `COc1cc(/C=N/NC(=O)COc2ccc(-n3cnnn3)cc2)ccc1OCC(N)=O`, for which the molecule was classed as inactive and the cell number change was 7.43%.
Turning to `OC(COc1ccc(C2C=CCC2)cc1)CN1CCCCC1` (stereo not drawn), the Potency is 0.731 µM (active) and the cell number change amounted to 1.19%.
For the molecule `COCCn1c(SCC(=O)Nc2cc(C)on2)nc2c(c1=O)SC(C)C2` (stereo not drawn), the “lipid storage change, negative = inhibition” value was 15.1% (inactive) and the cell number change was 9.04%.
On to `CC(C)C(NC(=O)C12CC3CC(CC(C3)C1)C2)C(=O)N/N=C/C1=C(N2CCOCC2)C(=C\c2cccc([N+](=O)[O-])c2)/CC1` (stereo not drawn), for which the “lipid storage change, negative = inhibition” value is 13% (inactive) and the cell number change is 9.26%.
The corresponding values for `c1ccc(-c2cn3nc(-c4ccccc4)c(-c4ccccc4)nc3n2)cc1` are -0.159% (inactive) and 19.6%.
The corresponding values for `CC(C(=O)Nc1ccc2nccnc2c1)N1C(=O)C2C3C=CC(C3)C2C1=O` (stereo not drawn) are 6.01% (inactive) and 0.122%.
The corresponding values for `O=C(CN(C(=O)c1csnn1)c1cccc(F)c1)NCc1ccc2c(c1)OCO2` are 4.68% (inactive) and 8.12%.
As for `COc1cccc(NC(=O)Cn2nnc(C(=O)Nc3ccccc3)c2N)c1`, the “lipid storage change, negative = inhibition” value is 6.84% (inactive) and the cell number change is -18.5%.
As for `CS(=O)(=O)N(CC(=O)Nc1cccc([N+](=O)[O-])c1)c1cccc(F)c1`, the “lipid storage change, negative = inhibition” value was 26% (inactive) and the cell number change was -2.63%.
Turning to `O=C(CN1CCN(Cc2ccccc2Cl)CC1)N/N=C/c1cccs1`, the “lipid storage change, negative = inhibition” value was 0.0195% (inactive) and the cell number change was 19.5%.
Turning to `O=C(O)c1cccc2c3c([nH]c12)CCCC3`, the “lipid storage change, negative = inhibition” value was -7.44% (inactive) and the cell number change is 23.1%.
For the molecule `COc1ccccc1NC(=O)C(C)NS(=O)(=O)c1ccc(F)cc1` (stereo not drawn), the “lipid storage change, negative = inhibition” value is 2.58% (inactive) and the cell number change is 6.54%.
For the molecule `C[C@H](C(=O)O)c1cccc(C(=O)c2ccccc2)c1`, the “lipid storage change, negative = inhibition” value was -15.8% (inactive) and the cell number change was 5.73%.
On the same counts, the results for `Cc1ccc(C(=O)C2CCN(S(=O)(=O)c3ccccc3C(=O)O)CC2)cc1` are -9.15% (inactive) and 25.8%.
The corresponding values for `CCOc1ccc(-c2cc(CCCC(=O)NCc3ccco3)no2)cc1` are 21.6% (inactive) and 7.38%.
On the same counts, the results for `CNC(=S)NNC(=O)Cn1ccc(C)n1` are -2.88% (inactive) and -2.68%.
Take `O=C(O)CCCCCN1C(=O)/C(=C\c2ccncc2)SC1=S`: the Potency was 3.26 µM (active) and the cell number change turned out to be -19.2%.
Regarding `CCOc1ccccc1NC(=O)CSc1n[nH]c(N)n1`, the “lipid storage change, negative = inhibition” value was 7.41% (inactive) and the cell number change worked out at 13.9%.
The corresponding values for `O=c1c([N+](=O)[O-])c(N2CCOCC2)c2ccccc2n1-c1ccccc1` are 14.5% (inactive) and 8.53%.
For `CCN1C(=O)[C@H]2[C@@H](c3ccc(SC4CCCCC4)cc3)N[C@@](CC(C)C)(C(=O)OC)[C@H]2C1=O`, the Potency is 8.2 µM (active).
Turning to `Cc1nnc(-c2ccc(Oc3ccc(Br)cc3)c([N+](=O)[O-])c2)o1`, the “lipid storage change, negative = inhibition” value is 5.02% (inactive) and the cell number change is 2.33%.
`CCOC(=O)C1=C(C)OC(N)=C(C#N)C1c1ccccc1` (stereo not drawn): the cell number change was determined as 2.6% and the lipid storage change, negative = inhibition was 8.87% [at 9.22 µM] (inactive).
The corresponding values for `COCCNCC1C(Oc2ccc(Cl)cc2)C(=O)N1c1ccccc1C` (stereo not drawn) are 19.6% and 6.12% (inactive).
Consider `CC(C)C(OC(=O)CCC(=O)Nc1nccs1)C(=O)NC1CCCCC1` (stereo not drawn), for which the “lipid storage change, negative = inhibition” value was 0.168% (inactive) and the cell number change stood at 7.34%.
On to `Cc1cccc(C(=O)NCC(=O)OCc2cc(=O)n3ccsc3n2)c1`, for which the “lipid storage change, negative = inhibition” value is 18.6% (inactive) and the cell number change is -4.9%.
Consider `Cc1cc(C)c(S(=O)(=O)N2CCN(C(=O)c3c(C)noc3C)CC2)c(C)c1`, for which the “lipid storage change, negative = inhibition” value was 23.1% (inactive) and the cell number change is -0.389%.
On the same counts, the results for `CC(=O)c1cccc(NC(=O)COc2ccc(S(=O)(=O)N3CCCCC3)cc2)c1` are 13.1% (inactive) and 12.3%.
On the same counts, the results for `CC(C)CCNC(=O)C1CCCN1C(=O)NC1CCCCC1` (stereo not drawn) are 0.129% (inactive) and -5.55%.
On to `CCOC(=O)C(NC(=O)c1ccc(F)cc1)(Nc1nnc(C)s1)C(F)(F)F` (stereo not drawn), for which the “lipid storage change, negative = inhibition” value was -21.6% (inactive) and the cell number change is 2.37%.
For the molecule `O=C(C1CCN(Cc2cccs2)CC1)N1CCN(Cc2ccc3c(c2)OCO3)CC1`, the “lipid storage change, negative = inhibition” value was 2.29% (inactive) and the cell number change was 20.4%.
The corresponding values for `CCN(CC)C(=O)CSc1nc(C)cc(C)n1` are -0.849% (inactive) and -1.44%.

For the origin of these results see PubChem BioAssay AID2685 (National Center for Advancing Translational Sciences (NCATS), 2010).
